ROC1-CUL1 inh: inhibitors of human ROC1-CUL1 ubiquitin ligase activity; P62877+Q13616; in vitro K48 di-Ub FRET, acceptor:donor ratio, 45 min; inhibition, % at 10 µM; hit rate 0.6% among 140,000; in the data active = inhibition above about 25%
Target sequence (P62877 whole entry, looked up): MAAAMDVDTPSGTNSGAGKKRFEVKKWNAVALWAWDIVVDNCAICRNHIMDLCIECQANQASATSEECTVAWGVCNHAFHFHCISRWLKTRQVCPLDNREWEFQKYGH
Target sequence (Q13616 whole entry, looked up): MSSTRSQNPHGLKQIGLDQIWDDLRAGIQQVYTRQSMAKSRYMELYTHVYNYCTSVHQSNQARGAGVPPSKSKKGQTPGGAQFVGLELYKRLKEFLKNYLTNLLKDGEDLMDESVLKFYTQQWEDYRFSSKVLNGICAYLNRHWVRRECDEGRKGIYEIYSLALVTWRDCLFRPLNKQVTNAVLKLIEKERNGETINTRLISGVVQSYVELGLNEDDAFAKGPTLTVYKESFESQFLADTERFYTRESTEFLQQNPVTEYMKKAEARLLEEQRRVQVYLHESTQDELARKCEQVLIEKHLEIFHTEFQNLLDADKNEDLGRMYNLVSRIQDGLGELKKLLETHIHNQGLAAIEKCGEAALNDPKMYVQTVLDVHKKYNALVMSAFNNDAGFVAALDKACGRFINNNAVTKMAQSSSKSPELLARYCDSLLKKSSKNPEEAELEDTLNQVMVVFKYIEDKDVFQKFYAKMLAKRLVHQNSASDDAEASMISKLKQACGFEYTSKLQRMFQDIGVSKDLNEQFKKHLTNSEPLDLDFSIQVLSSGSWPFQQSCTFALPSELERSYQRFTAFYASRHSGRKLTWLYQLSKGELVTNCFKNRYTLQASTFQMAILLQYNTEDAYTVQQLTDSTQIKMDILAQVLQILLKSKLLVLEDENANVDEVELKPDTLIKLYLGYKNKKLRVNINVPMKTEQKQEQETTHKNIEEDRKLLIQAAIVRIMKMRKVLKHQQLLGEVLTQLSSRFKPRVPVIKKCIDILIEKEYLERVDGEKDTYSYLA
Numbers without * were called inactive. Shown is part of a subset that was picked to be rich in hits.

SMILES	ROC1-CUL1 inh
O=C1N(c2ccccc2)N=C(c2ccccc2)C1(Br)Br	60.1*
COC(=O)[C@@H]1ON(c2ccccc2)C(C(=O)c2ccccc2)[C@@H]1C(=O)OC (stereo not given in full)	-10.7
CSc1ccc(C2N(c3ccc(C)cc3)CCN2c2ccc(C)cc2)cc1	-15.8
O=C(O)CSc1ccc(Cl)cc1	1.3
Cc1ccc(N=C2S/C(=C\c3ccc(OCC(=O)O)cc3)C(=O)N2c2ccc(C)c(C)c2)cc1C	88.5*
CCCCOc1ccc(C(=O)C2C(=O)C(=O)N(CCOC)C2c2ccc(CC)cc2)cc1C (stereo not given)	40.6*
O=C(NCc1ccccc1)C1CCCN(C2CCN(C(=O)C3CCCC3)CC2)C1 (stereo not given)	-0.8
O=C(O)c1sccc1-c1ccsc1	6.8
O=C1NN(c2ccccc2)C(=O)/C1=C/c1cc(Br)ccc1OCc1ccc(Cl)c(Cl)c1	72.3*
O=C(N/N=C/c1ccc(Cl)cc1Cl)c1ccc(O)c(O)c1	3.8
O=C1NN(c2ccccc2)C(=O)/C1=C/c1cccc(OCc2ccc(Cl)c(Cl)c2)c1	6.7
CN1C(=O)/C(=C/c2cccn2C(C)(C)C)C(=O)NC1=S	86.8*
O=[N+]([O-])c1ccccc1/C=N/Nc1nc(Nc2ccc(F)cc2)nc(N2CCCCC2)n1	-12.2
c1ccc2cc(N3CCCCC3)ncc2c1	65.0*
Nc1c(C(=O)Nc2ccc(Br)cc2Br)sc2nc(-c3ccncc3)ccc12	-9.7
COc1cccc(/C=C/C(=O)C2C=C(Br)C=C(Br)C(=O)C2=O)c1 (stereo not given)	-3.3
C=CCNC1CCN(c2ccc(NC(=O)CCc3ccccc3)cc2)CC1	4.6
O=C1Nc2ccc(Br)cc2/C1=C\c1nc2ccccc2c(=O)n1-c1cccc(C(=O)O)c1	31.7*
CCc1ccc(N2C(=O)/C(=C/c3cccn3-c3cccc(C(=O)O)c3)C(=O)NC2=S)cc1	21.5
O=C1NN(c2ccc(Cl)cc2)C(=O)/C1=C\c1ccccc1OCc1ccccc1	3.7
Cc1ccc(-n2c(-c3ccccc3)cc(/C=C3\C(=O)NC(=S)N(c4ccc(C)c(C)c4)C3=O)c2-c2ccccc2)cc1	5.1
CC1CCCN(C(=O)C2CCN(C(=O)c3ccc(Cl)cc3)CC2)C1 (stereo not given)	5.8
CCCOC(=O)c1ccc(Cl)c(NC(=O)c2ccncc2)c1	2.2
CCn1c(/C=C/c2cccs2)nc2ccccc2c1=O	1.0
O=C1C(Cl)=C(Cl)C(=O)C(CCNc2ncccn2)=C1Cl	97.9*
SMILES	ROC1-CUL1 inh
O=C(NCC1CCCO1)c1cnc2sc3c(n2c1=O)CCCC3 (stereo not given)	7.2
N#CC1=C(N)N(c2ccccc2)NC1	4.2
CC(=O)c1sc(N2C(=O)C(=O)C(C(=O)c3cc4ccccc4o3)C2c2ccc(O)cc2)nc1C (stereo not given)	10.7
Cc1ccc(C(=O)c2coc3c2cc(O)c2ccccc23)cc1	-7.7
CCc1ccc(CNc2ccc(O)cc2)cc1	-15.3
CO[C@H]1[C@H](NC(=O)Cc2cccs2)c2ccccc2C12CCN(Cc1ccc(C)cc1)CC2	-9.9
O=C(c1ccccc1)c1ccccc1C(=O)N(c1ccccn1)C1CCCCC1	6.0
COc1cc(CNC2CC(=O)N(Cc3ccccc3Cl)C2)ccc1F (stereo not given)	1.5
CCN1CCN(CCNC(=O)Nc2ccc(Cl)cc2)CC1	6.7
O=C(Nc1ccc(OC(F)(F)F)cc1)c1cn2cc(Cl)cc(Cl)c2n1	6.5
Cc1nc2sccn2c1CN1CCC2(CC1)CC2C(=O)NCCC(c1ccccc1)c1ccccc1 (stereo not given)	-3.3
Cc1ccc(C(C)C)c(OCCNC(=O)C23CC4CC(CC(C4)C2)C3)c1	5.9
C=CCOc1cccc(C(=O)N2CCC(N3CCC(C(=O)N4CCCC4)CC3)CC2)c1	4.7
N=C1S/C(=C\c2ccc(-c3ccccc3C(=O)O)o2)C(=O)N1c1ccc(Cl)cc1Cl	99.7*
CC1=NN(c2ccc(C)cc2)C(=O)/C1=C\c1ccc(OC(C)C)cc1	6.9
COC(=O)c1ccccc1NS(=O)(=O)c1cc(C)ccc1C	-12.4
O=C(O)c1ccc(-c2ccc(/C=C3\SC(=O)N(CC(=O)N4CCOCC4)C3=O)o2)cc1Cl	-1.3
O=C(O)CCNc1nc(-c2ccccc2)nc2ccccc12	3.0
Cn1cccc1/C=N/Nc1nncc(-c2ccccc2)n1	3.9
O=C1OC(c2ccccc2)=N/C1=C/c1cccc(OC(=O)c2cccs2)c1	-1.8
CCOc1ccc2c(c1)c(=O)c(S(=O)(=O)c1ccc(C)cc1)cn2Cc1ccccc1Cl	-4.2
CC1=CC=CN2C(=O)C(C(=O)NCCc3ccc(S(N)(=O)=O)cc3)C(=O)N=C12 (stereo not given)	-1.5
Cc1ccccc1N1C(=O)/C(=C/c2cccn2-c2cccc(C(=O)O)c2)C(=O)NC1=S	102.3*
Cc1ccc(NC(=O)C2CCN(S(=O)(=O)N(C)C)CC2)c(C)c1	-11.2
CCOc1ccc(N2C(=O)/C(=C/c3cc(C)n(C4CCCC4)c3C)C(=O)NC2=S)cc1	-3.8
SMILES	ROC1-CUL1 inh
CC(=O)OCc1c(C)cc(C)c(COC(C)=O)c1OC(C)=O	12.4
C=CCn1c(CNc2ccccc2)nnc1SC(C)C(=O)N/N=C/c1ccc(N(CC)CC)cc1 (stereo not given)	-1.6
CCC(CC)C(=O)N1c2ccccc2C(C)(c2ccccc2)CC1(C)C (stereo not given)	27.8*
O=C1/C(=C/c2ccccc2OCc2ccccc2Cl)C(c2ccccc2)=NN1c1ccc([N+](=O)[O-])cc1	-2.9
Cc1cc(/C=C2\SC(=Nc3ccc(Cl)cc3)NC2=O)c(C)n1-c1cc(C(=O)O)cc(C(=O)O)c1	100.1*
CC(C)c1nn2c(N)c(C=C3C=C(Br)C=CC3=O)c(=O)nc2s1	1.9
COc1c(I)cc(I)cc1/C=C1\C(=O)NN(c2cccc(Cl)c2)C1=O	48.4*
Fc1ccccc1C1Nc2ccc3ccccc3c2C2C=CCC21 (stereo not given)	-7.2
c1ccc(CN2CCN(c3ccc4c(c3)Cc3ccccc3-4)CC2)cc1	-10.7
COC(=O)c1cccc(-c2ccc(/C=C3\C(=O)N(c4cccc(C(=O)O)c4)N=C3C(F)(F)F)o2)c1	95.2*
O=C(O)c1cccc(N2C(=O)/C(=C/c3ccc(Cl)cc3)SC2=S)c1	31.4*
CCC(=O)N(C)C(Cc1ccc(F)cc1F)C1CCN(C(=O)c2ccc(F)c(Cl)c2)CC1 (stereo not given)	-0.1
CC1CCN(S(=O)(=O)Nc2ccc(Br)cc2)CC1	1.0
c1ccc(CN=C2NC(=NCc3ccccc3)c3ccccc32)cc1	1.1
O=C1c2ccccc2C(=O)N1CN1CCCCCC1	3.7
CCCC1=NN2C(=N)/C(=C/c3cn(Cc4ccccc4F)c4ccccc34)C(=O)N=C2S1	-4.6
Cc1cccc(N2C(=O)/C(=C/c3cccn3-c3cccc(C(F)(F)F)c3)C(=O)NC2=S)c1	0.4
O=C(NCc1cccnc1)C1CCCCC1	4.4
O=C1C(=O)N(c2ccccc2)N=C(c2ccccc2)C1C(=O)c1ccccc1 (stereo not given)	-1.3
Cc1cc(/C=C2\SC(=Nc3ccc(F)cc3)NC2=O)c(C)n1-c1ccc(S(N)(=O)=O)cc1	-4.7
Nc1cc(S(=O)(=O)O)cc(C(=O)O)c1O	11.6
O=C1C2C3c4ccccc4C(Cl)(c4ccccc43)C2C(=O)N1c1ccc2ccccc2c1 (stereo not given)	-6.1
CC1(C)CNC(=O)C=C(c2ccccc2)C1	-1.0
CC(=O)c1cc2c(cc1NC(=O)c1ccc(Cl)cc1)OCO2	-4.6
Cc1ccc(C(=O)Oc2ccc(C(=O)COC(=O)c3cccc(NC(=O)C(C)C)c3)cc2)cc1	-3.2
CC1CCc2c(sc3ncnc(SCc4ccccc4F)c23)C1 (stereo not given)	2.5
CN1C(=O)/C(=C/c2ccc3c(c2)OCO3)SC1=Nc1ccc(C(=O)O)cc1	11.7
